Rows were chosen to be rich in hits. Some 3% of all compounds tested hit in one or more screens of this group.
CF NFkB block = cystic fibrosis NF-kB activation inhibition. KKLEB NF-kB-GFP reporter, PAF-induced, GFP fluorescence overnight. AID 588850. inhibition, % at 5 µM. hit rate 0.86% among 360,000;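 active means at least 50% inhibition at 5 µM, scaled per plate between neutral and stimulator controls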;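 further: PAF is a Pseudomonas aeruginosa culture filtrate used as stimulus; plate controls were PAF-stimulated DMSO wells for no effect and unstimulated DMSO wells for full effect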
MITF TRPM1 inh = inhibitors of MITF-driven TRPM1 promoter in melanoma cells | SK-MEL-5 TRPM1 promoter luciferase, 24 h | inhibition, % at 12.5 µM | hit rate 0.83% among 330,000;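 active means mean inhibition across replicates of 60% or more, whatever share of single replicates reaches that level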
ABHD5-PLIN5 inh = ABHD5-PLIN5 protein interaction inhibition; Q00G26+Q8WTS1; Split G. princeps luciferase complementation, luminescence, 4 h; inhibition, % at 4 µM; hit rate 0.78% among 360,000;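 active means inhibition above the mean inhibition across every tested compound plus 3 SD, cut at about 22% in these data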;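 further: 0% = DMSO only wells and the 100% control is not disclosed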
Peg3 promoter = Peg3 promoter activity inhibition | hit rate 1.7% among 360,000 | inhibition, % at 20 µM | HeLa PEG-Prom luciferase reporter, luminescence, overnight;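 active means inhibition of at least 50% at 20 µM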
KKLEB cytotox = counter-screen for CF NF-kB inhibitors: cytotoxicity; KKLEB CF airway cells viability, ATPlite luminescence, overnight; stronger effect = lower value; cells stimulated with P. aeruginosa culture filtrate; activity change (cytotoxicity), % at 5 µM; AID 602141; hit rate 0.36% among 360,000;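 active means corrected activity change at or below -50% at 5 µM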
HIF-2a inh = blocks HIF-2a reporter activity; 786-0 RCC cells HIF-2a reporter, luciferase luminescence, overnight; inhibition, % at 18.8 µM; hit rate 0.72% among 360,000;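 active means inhibition of the luminescence signal of 40% or more relative to plate controls, in a single-dose primary screen at 18.75 µM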
ABHD5-PLIN5 conf = ABHD5-PLIN5 interaction inhibition, confirmed | biochemical ABHD5-PLIN5 interaction, luminescence | AID 651612 | hit rate 67% among 2,200 | inhibition, % at 4 µM | shares compounds with ABHD5-PLIN5 inh; in the data active means inhibition above about 23%;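 further: 0% = DMSO vehicle wells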
HNF4 counter = active in HNF4 split-luciferase counter-screen for ABHD5-PLIN5 inhibitors; AID 651674; shares compounds with ABHD5-PLIN5 inh; inhibition, % at 4 µM; hit rate 77% among 2,200; HNF4 dimerization, luminescence, biochemical;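 active means mean inhibition across replicate wells exceeding the computed hit threshold, cut at about 13% in these data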;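 further: light from luciferase halves that rejoin when HNF4 fusion proteins dimerize; 0% = DMSO only wells and the 100% control is not given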
Target sequence (P41235 whole entry, looked up, the tested form may be a part): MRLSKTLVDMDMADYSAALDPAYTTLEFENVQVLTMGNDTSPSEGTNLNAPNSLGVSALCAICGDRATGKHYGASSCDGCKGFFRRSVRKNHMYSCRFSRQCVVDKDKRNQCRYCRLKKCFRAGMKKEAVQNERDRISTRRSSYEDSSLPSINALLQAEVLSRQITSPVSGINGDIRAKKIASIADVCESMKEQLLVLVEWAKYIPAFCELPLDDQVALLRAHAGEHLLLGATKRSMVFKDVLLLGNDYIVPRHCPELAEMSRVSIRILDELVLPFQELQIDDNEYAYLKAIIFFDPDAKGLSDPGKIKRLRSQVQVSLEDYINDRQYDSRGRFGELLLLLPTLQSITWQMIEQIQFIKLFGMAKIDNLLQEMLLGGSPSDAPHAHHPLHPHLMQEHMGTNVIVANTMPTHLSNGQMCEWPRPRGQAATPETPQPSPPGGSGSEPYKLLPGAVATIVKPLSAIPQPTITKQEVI
* hit, by the source's call; nt = no result given.

SMILES	CF NFkB block	MITF TRPM1 inh	ABHD5-PLIN5 inh	Peg3 promoter	KKLEB cytotox	HIF-2a inh	ABHD5-PLIN5 conf	HNF4 counter
O=C(/C=C\c1cccs1)c1c(O)ccc2ccc(=O)oc12	-10.8	3.0	24.6*	2.1	-1.3	1.2	33.7*	37.4*
COc1ccc2c(c1)/C(=C/c1cc(OC)c(OC)c(OC)c1)C(=O)N2	30.5	27.2	36.1*	20.0	-13.5	9.6	49.4*	43.6*
O=C(N/N=C\c1ccc(-c2ccccc2[N+](=O)[O-])o1)C1COc2ccccc2O1 (stereo not given)	6.6	21.4	-38.0	-6.4	-15.5	0.2	nt	nt
CCCn1nc2cc(C(=O)N(CC)c3ccc(OC)cc3)ccc2c1OCC	29.6	-9.6	71.3*	6.2	-25.6	1.6	3.1	0.4
COc1ccc([C@H]2CC(=O)C=C(/C=C/Cc3ccccc3)C2)cc1	-8.7	-8.5	25.7*	8.4	15.5	-8.0	37.6*	32.4*
Cc1cccc(C)c1N1C(=O)c2ccccc2NC(=O)C1C(=O)Nc1ccc2c(c1)OCCO2 (stereo not given)	nt	nt	-4.3	nt	nt	1.4	nt	nt
O=S1(=O)CC(N2CCCC2)CN1Cc1cn(Cc2cccc(Cl)c2)nn1 (stereo not given)	nt	nt	-5.1	nt	nt	-0.5	nt	nt
O=c1cc2oc3cc(O)c(O)cc3c(-c3ccccc3O)c-2cc1O	-18.5	6.3	13.2	28.0	7.4	4.5	nt	nt
COc1ccc(OC)c2sc(NC(=O)C(C)C)nc12	4.5	11.2	4.5	-2.3	-5.3	5.0	nt	nt
Cc1ccc(C2CC(c3cccs3)=NN2C(=O)c2ccc(Br)o2)cc1 (stereo not given)	-11.5	-15.3	24.6*	-19.7	4.6	-89.5	45.0*	58.3*
CCCOc1ccc(C(=O)c2ccccc2C(=O)OC2CCOC2=O)cc1OCCC (stereo not given)	1.7	5.6	-4.2	8.6	6.5	8.3	nt	nt
Cc1ccsc1/C=N/Nc1ccc(F)cc1F	10.4	-85.4	-5.8	-311.6	-0.8	-253.6	nt	nt
COc1ccc(C=C(C(C)=O)C(=O)c2ccccc2)cc1	-5.0	nt	39.8*	-4.6	29.0	-35.3	51.6*	42.8*
Cc1cccc(C)c1NC(=O)C(C1CC1)n1c(=O)c(-c2cc3ccccc3[nH]2)nc2ccccc21 (stereo not given)	nt	nt	1.8	nt	nt	-17.6	nt	nt
CCCCN(C(=O)C1CSC2(C)CCC(=O)N12)c1c(N)n(CC(C)C)c(=O)[nH]c1=O (stereo not given)	5.6	12.6	-1.3	6.7	-6.5	11.2	nt	nt
COc1ccc(S(=O)(=O)N2CCN(C(=O)c3ccc(COc4ccccc4)o3)CC2)cc1	-2.9	nt	8.9	13.2	12.1	1.9	nt	nt
CC1=C([N+](=O)[O-])C(c2ccc3c(c2)OCO3)N(C)C(=O)N1C (stereo not given)	5.7	-9.0	-1.1	9.6	2.9	23.3	nt	nt
CC(=O)Nc1nc2c(s1)CCc1ccccc1-2	-47.9	13.0	-2.4	-41.4	-14.1	-44.6	nt	nt
O=C(NC1CCCCC1)C(c1ccc(-c2ccccc2)cc1)n1c(=O)c(-c2ccco2)nc2ccccc21 (stereo not given)	nt	nt	79.0*	nt	nt	-32.5	70.9*	2.4
O=C(/C=C/c1ccccn1)c1cc(Cl)cc(Cl)c1O	7.2	-6.3	23.4*	48.0	-14.4	-10.1	45.4*	30.9*
COc1cc([N+](=O)[O-])ccc1NC(=O)CN1CCOCC1	-0.5	0.4	4.5	18.0	5.3	20.6	nt	nt
CN(C)CCCN(C(=O)c1sc2ccccc2c1Cl)c1nc2ccc(F)cc2s1	13.5	-15.2	25.0*	-250.7	-10.4	-185.5	19.4	4.0
C=CCOc1cccn2c(N(C=O)Cc3ccccc3)c(CC)nc12	17.7	nt	0.9	-0.2	5.2	4.5	nt	nt
CCOC(=O)c1c(C)oc2c1c(CN1CCN(CCO)CC1)c(O)c1ccccc12	42.3	-6.2	35.3*	-246.6	-9.2	-18.6	63.5*	25.0*
C[C@@]12C(C[C@H](O)[C@@]34C[C@@H](CCC13)[C@@H](CO)C4=O)[C@](C)(C(=O)O)CC[C@@H]2O (stereo not given in full)	22.1	nt	11.9	-9.2	-1.2	5.7	nt	nt
COC(=O)c1ccc(CNC(=O)CCNC(=O)c2ccco2)cc1	2.3	-0.9	0.2	-13.6	5.9	6.8	nt	nt

Assay outcomes (PubChem)
